Data reported in PubChem BioAssay (NCATS).
Records with an inconclusive call do not appear. Values without a mark were called inactive. Activity calls are given as the source filed them. Calls come from the whole dose curve; as a rule, active = well fitted curve in the direction sought with a large enough effect; inconclusive = small, poorly fitted or top-dose-only effect, or another doubt; inactive = no such curve, though single readings can be large; an effect the other way counts as inactive or inconclusive.

system: HEK293T; experiment: qHTS assay to identify novel small-molecules to repurpose for Merkel cell carcinoma treatment (AID 1296009); settings: MCC and control cell lines, CellTiter-Glo viability, 72 h; series mostly up to 44.8 µM; note: nearly all actives have a fitted effect of over 60% in size
How it was run: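 Cell viability measured by CellTiter-Glo following 72 hr compound treatment at 37 degree celsius, with NPC and MIPE libraries tested in 8- and 11-point concentration series.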

Row | SMILES | outcome
1 | C=C1CC23CC1(O)CCC2C1=CC2OC(=O)C(C)(C2O)C1C3C(=O)O (stereo not given) | inactive
2 | CC(C)(O)c1ccc2c(c1)C(=O)CC1[C@](C)(CO)CCC[C@]21C (stereo not given in full) | inactive
3 | CN1CCC(c2c[nH]c3ccc(NC(=O)c4ccc(F)cc4)cc23)CC1 | inactive
4 | C[C@@H]1CC[C@]2(C(=O)O)CC[C@]3(C)C(=CCC4[C@]5(C)C(CC[C@]43C)C(C)(C)[C@@H](O)[C@H](O)[C@@H]5O)C2[C@]1(C)O (stereo not given in full) | inactive [at 17.4 µM]
5 | CC[C@H]1OC(=O)[C@H](C)[C@@H](OC2C[C@@](C)(OC)[C@@H](O)[C@H](C)O2)[C@H](C)[C@@H](OC2O[C@H](C)C[C@H](NC)[C@H]2O)[C@](C)(O)C[C@@H](C)CN(C)[C@H](C)[C@@H](O)[C@]1(C)O (stereo not given in full) | inactive
6 | COc1ccc(C2=CC(=O)OC2Cc2ccc(O)cc2)c(O)c1 (stereo not given) | inactive
7 | Cn1ccnc1CCOC(c1cc2nccc(C(=O)O)c2[nH]1)c1ccccc1Cl (stereo not given) | inactive
8 | CC1=C(C)C(=O)OC(C(C)C2C(O)CC3C4C5OC5C5(O)CC(OC6OC(CO)C(O)C(O)C6O)CC(O)C5(C)C4CCC32C)C1 (stereo not given) | inactive [at 17.4 µM]
9 | O=C(O)C[C@@H](NC(=O)c1cc(-c2ccc(-c3ccncc3)cc2)cs1)c1ccccc1 | inactive
10 | CC1(C)CC2C3=CCC4C5(C)CCC(OC6OC(C(=O)O)C(O)C(O)C6OC6OC(CO)C(O)C(O)C6OC6OC(CO)C(O)C(O)C6O)C(C)(CO)C5CCC4(C)C3(C)CCC2(C)C(OC2OCC(O)C(OC3OC(CO)C(O)C(O)C3O)C2O)C1O (stereo not given) | inactive [at 9.27 µM]

system: C33A; experiment: Primary qHTS to identify gynecologic anti-cancer compounds using libraries of approved drugs and bioactive compounds (AID 1345084); settings: Gynecologic cancer cell panel viability, ATPlite luminescence, 48 h; series mostly up to 57.5 µM; activity change, negative = cytotoxicity: at the top concentration; note: % is set by controls: 0 for no effect and ±100 for the full control effect; nearly all actives have a fitted effect of over 55% in size
How it was run: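 Luminescence from the ATPlite ATP-monitoring reagent indicates viable cell number; lower signal means cytotoxicity. Cells received compound 16 h after seeding and were exposed for 48 h across five concentrations.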

Row | SMILES | activity change, negative = cytotoxicity
11 | C=CC1(C)C=C2C(O)CC3C(C)(C(=O)O)CCCC3(C)C2CC1 (stereo not given) | 8.35% [at 38.5 µM]
12 | CC1CC(O)C2(C)C(C(=O)O)=CCCC2C1(C)CCc1ccoc1 (stereo not given) | 8.13% [at 38.5 µM]
13 | COCCCNCC1COc2ccccc2O1 (stereo not given) | 4.35%
14 | CC(=O)O[C@@H]1C[C@@]23C[C@@]24CC[C@H](OC2OC[C@@H](O)[C@H](O)[C@H]2O)C(C)(C)[C@@H]4CC[C@H]3[C@]2(C)CC3OC4(C[C@@H](C)C3[C@@]12C)OCC1(C)OC14 (stereo not given in full) | 3.37% [at 25.3 µM]
15 | C[C@@H]1C(=O)O[C@H]2CC34[C@H]5C[C@@H](C(C)(C)C)C36[C@@H](OC(=O)[C@@H]6O)OC4(C(=O)O5)[C@]21O (stereo not given in full) | -2.93%
16 | CC1(C)C(O)CCC2(C)C1C(O)C=C1COC(=O)C12O (stereo not given) | 7.7%
17 | CCCCNC(=O)[C@@H]1Cc2ccccc2N1C(=O)[C@@H](N)CC | 8.19%
18 | NCCCC[C@H](NC(=O)[C@@H]1Cc2ccccc2CN1C(=O)CCC(=O)c1ccccc1)C(=O)NCC(c1ccccc1)c1ccccc1 | 17.6%
19 | CC1CCC2(C(=O)OC3OC(CO)C(O)C(O)C3O)CCC3(C(=O)O)C(=CCC4C5(C)CCC(OC6OC(C)C(O)C(O)C6O)C(C)(C)C5CCC43C)C2C1C (stereo not given) | -3.3% [at 25.3 µM]
20 | CC(=O)N1CCN(NC(=O)c2ccc(F)cc2)CC1 | -0.158%
21 | COc1cc(C2Oc3c(OC)cc(/C=C/C(=O)OC[C@H]4O[C@@H](OC(C)(C)C(=O)O)[C@H](O)[C@@H](O)[C@@H]4O)cc3C2CO)ccc1O (stereo not given in full) | -0.719% [at 25.3 µM]
22 | CC1=C2C(=O)C=C(CO)[C@@H]2[C@H]2OC(=O)[C@H](C)[C@@H]2[C@@H](O)C1 | 6.98%
23 | C[C@@H]1O[C@@H](O[C@H]2[C@H](O)[C@@H](C(=O)O)O[C@@H](O[C@H]3CC[C@@]4(C)C(CC[C@]5(C)C4CC=C4C6CC(C)(C)CC[C@]6(C(=O)O)CC[C@]45C)C3(C)C)[C@@H]2O[C@@H]2O[C@H](CO)[C@@H](O)[C@H](O)[C@H]2O)[C@H](O)[C@H](O)[C@H]1O (stereo not given in full) | 0.0448% [at 11.6 µM]
24 | C(#Cc1cccc(CN2CCOCC2)c1)CCN1CCCCC1 | 3.5%
25 | C[C@@H]1C(=O)O[C@H]2[C@H]1CC[C@@]1(C)C(=O)C=C[C@](C)(O)[C@H]21 | 0.0052%
26 | CC(C)C(=O)O[C@@H]1[C@@H](O)[C@@H](O[C@H]2O[C@H](CO)[C@@H](O)[C@H](O)[C@H]2O)O[C@H](CO)[C@H]1O | -1.4% [at 25.3 µM]
27 | O=C(NCC(=O)N1CC[C@H](NC2CCC(O)(c3ccc(-c4ncccn4)cn3)CC2)C1)c1cccc(C(F)(F)F)c1 (stereo not given in full) | -2.52%
28 | CCCCS(=O)(=O)Nc1ncnc(OCCOc2ncc(Br)cn2)c1-c1ccc(Br)cc1 | 3.51%
29 | COc1cc([C@H]2OC[C@]3(OC(C)=O)[C@@H](c4ccc(O[C@@H]5O[C@H](CO)[C@@H](O)[C@H](O)[C@H]5O)c(OC)c4)OC[C@H]23)ccc1O | -1.53% [at 25.3 µM]
30 | O=C1NC(=Nc2ccccc2F)S/C1=C\c1ccc(C(=O)O)cc1 | 8.34%
